Over roughly 33,000 sequences, “E-score (-0.5 to 0.5)” has its median near -0.043; the highest 2% begin near 0.37. The sample as a whole holds a higher share of the highest values than the screen did.
target: T1, Upc2 (UniProt Q12151); assay: PBM E-score (8-mer binding enrichment) (E-score (-0.5 to 0.5)); higher = stronger / more preferred TF binding; conditions: protein concentration: 200 nM; construct: GST-full length
T1 sequence: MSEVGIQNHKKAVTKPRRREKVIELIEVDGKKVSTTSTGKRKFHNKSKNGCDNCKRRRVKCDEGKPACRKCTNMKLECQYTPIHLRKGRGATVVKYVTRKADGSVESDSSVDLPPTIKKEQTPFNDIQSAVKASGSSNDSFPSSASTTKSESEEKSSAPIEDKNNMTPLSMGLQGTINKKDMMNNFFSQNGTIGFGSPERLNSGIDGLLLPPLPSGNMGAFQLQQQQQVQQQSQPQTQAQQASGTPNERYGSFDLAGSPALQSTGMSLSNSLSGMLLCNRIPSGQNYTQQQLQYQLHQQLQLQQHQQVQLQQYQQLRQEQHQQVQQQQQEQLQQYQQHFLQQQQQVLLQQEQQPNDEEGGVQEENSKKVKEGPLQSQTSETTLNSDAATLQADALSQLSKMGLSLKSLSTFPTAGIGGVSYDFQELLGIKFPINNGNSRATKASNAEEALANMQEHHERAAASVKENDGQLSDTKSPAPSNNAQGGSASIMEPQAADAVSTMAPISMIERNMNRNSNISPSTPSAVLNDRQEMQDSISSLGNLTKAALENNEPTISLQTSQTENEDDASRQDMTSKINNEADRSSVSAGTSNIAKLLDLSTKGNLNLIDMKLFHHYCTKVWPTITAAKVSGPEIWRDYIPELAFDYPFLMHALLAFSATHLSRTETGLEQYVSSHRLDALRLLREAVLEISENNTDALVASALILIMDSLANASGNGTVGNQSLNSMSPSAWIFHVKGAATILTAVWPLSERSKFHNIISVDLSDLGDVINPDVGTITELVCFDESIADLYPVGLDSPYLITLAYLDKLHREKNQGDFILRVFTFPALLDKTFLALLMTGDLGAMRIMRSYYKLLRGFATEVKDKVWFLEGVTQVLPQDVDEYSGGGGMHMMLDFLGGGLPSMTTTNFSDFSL
Procedure, shortened: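 For each ungapped eight-base word taken together with its reverse complement, the Universal PBM Analysis Suite assigned an E-score. Binding data came from GST-tagged yeast transcription factors, applied at about 100-200 nM, on universal all-10-mer Agilent arrays made double-stranded by primer extension. Fluorescent anti-GST marked bound protein, and scans were normalised with masliner.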

Sequence | PBM E-score
AAAACGAA | 0.283
ACGAACGA | 0.435
ATGTGAAC | 0.00151
TAATTGGA | -0.00998
AATAGCCT | -0.081
CCCGTAAG | 0.208
ACTCGGAT | 0.252
ACGTCCCA | -0.208
AACGAGCG | 0.442
ATTAAACA | -0.0789
AGTATGAG | -0.125
ACCGTCGT | 0.394
CCGTAAAC | 0.396
ACAACGAC | 0.258
AGTACGGA | 0.224
ATAGTACA | 0.149
CAACGATC | 0.11
TGAACGCA | 0.189
CCACAGAC | -0.169
GCGGTACC | 0.0215
ACTGTTCG | 0.16
AAAAACTG | -0.0494

Sequence | PBM E-score
AGTACAGC | -0.156
ATCTGAAG | -0.202
AGTAAAGC | -0.0204
CTATCGTC | -0.0375
AAGCCTAT | -0.0475
GTCGGTTA | 0.337
TCGTTCAA | 0.459
GATACGGC | 0.324
ACGTATTG | 0.209
ATACGAGA | 0.482
CATTACGA | 0.316
CATATATC | 0.114
ATGGGTTA | -0.00164
ACACTGCA | -0.0747
CGTTTGGA | 0.428
AATGGAGT | -0.266
GCGAGAGC | 0.23
CCGTGGCC | -0.206
CCGAGAAC | 0.117
TAGTAAAA | 0.0664
CAGTCGTA | 0.416
AACGTATG | 0.239

Sequence | PBM E-score
GACGCTCC | -0.0386
ACACGGTG | -0.0718
GCCAACGC | -0.0104
CGCCTATC | -0.0576
AATCGTAT | 0.44
AAGACTTG | -0.00965
GAATGCCC | 0.0462
CTTCTCGA | -0.187
ACGTTCAA | 0.238
ACGAGTCT | 0.293
CAGGTACC | -0.112
AAGATTGA | -0.156
ACCATACC | -0.0989
ATCGTTAG | 0.239
CCGCATAC | 0.197
CTGGTACA | -0.0228
GAATCGCA | -0.0934
CGTATGTA | 0.387
ACTCTATA | 0.0319
GCGTATTA | 0.0994
AACGAGAT | 0.417
GATCGTTA | 0.291

Sequence | PBM E-score
CGCTCGTC | 0.127
TCTCGTAA | 0.434
AGCCGTAA | 0.279
AAGGTAAT | 0.0547
GTACGAAC | 0.467
CGTTCCAA | 0.329
GTCGTTAA | 0.465
ACGACTCT | 0.319
ACGAGCCC | 0.358
GGTACCCA | -0.0644
ACCGACAT | 0.199
CGGCATAG | -0.0559
CGTCGATA | -0.028
TCGTACAA | 0.487
ACGACGAA | 0.375
CAGGTGAG | -0.277
GAATTAGC | -0.0225
ATACGGTG | 0.408
AGGGCTAC | -0.113
AGCTATGG | -0.158

Source: the supplement of paper PMC3334620
